Compound activity (PubChem)
Compounds with a hit are over-represented: about 28% of the library has one in this group of screens.
CYP2C19 inh – blocks human cytochrome P450 2C19; P33261; AID 778; actives 21% (n = 96,000); inhibition, % at 5 µM; CYP2C19 Supersomes, luciferin-H EGE luminescence, 30 min;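 active = CYP2C19 inhibition above a set limit at 5 µM in the primary screen, cut at about 50% in these data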
CYP2C9 inh – human CYP2C9 inhibition; P11712; CYP2C9 Supersomes, luciferin-H conversion, luminescence; inhibition, % at 5 µM; actives 20% (n = 96,000);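 active = blocking of liver enzyme CYP2C9 beyond about 50% at 5 µM, limit read from the data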
CYP2C9 act – activators of human CYP2C9; recombinant CYP2C9, luciferin-H conversion, luminescence; stronger effect = higher value; factor 1 = untreated enzyme, 0 = blocked; activation factor at 5 µM; P11712; actives 1.4% (n = 96,000);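 active = activation factor of 2 or more for CYP2C9 at a 5 µM dose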
PLK1 PBD inh – blocks phosphopeptide binding to human Plk1 polo box domain; P53350; Plk1 PBD phosphopeptide binding, fluorescence polarization; inhibition, %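 (tested at about 20 µM)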; actives 0.13% (n = 97,000); in the data active = inhibition above about 34%, passing the limit was not always enough
Target sequence (P53350 whole entry, looked up, the tested form may be a part): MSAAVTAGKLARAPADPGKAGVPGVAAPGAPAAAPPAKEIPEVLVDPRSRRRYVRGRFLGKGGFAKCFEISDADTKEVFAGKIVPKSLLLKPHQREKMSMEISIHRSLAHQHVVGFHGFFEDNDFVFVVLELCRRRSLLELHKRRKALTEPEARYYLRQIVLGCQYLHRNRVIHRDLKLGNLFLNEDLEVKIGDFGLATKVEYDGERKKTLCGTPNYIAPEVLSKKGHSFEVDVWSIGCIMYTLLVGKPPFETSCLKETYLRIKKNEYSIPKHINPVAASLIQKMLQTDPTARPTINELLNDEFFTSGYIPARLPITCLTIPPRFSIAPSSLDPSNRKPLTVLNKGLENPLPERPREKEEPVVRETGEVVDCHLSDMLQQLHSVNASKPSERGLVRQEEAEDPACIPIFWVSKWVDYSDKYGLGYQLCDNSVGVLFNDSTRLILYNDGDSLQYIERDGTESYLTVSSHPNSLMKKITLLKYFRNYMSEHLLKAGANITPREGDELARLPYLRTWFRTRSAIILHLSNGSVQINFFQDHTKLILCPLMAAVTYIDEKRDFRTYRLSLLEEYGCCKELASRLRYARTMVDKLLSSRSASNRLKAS
PLK1 kinase inh – PLK1 (human) kinase inhibition | actives 0.53% (n = 97,000) | inhibition, % at 10 µM | recombinant PLK1 kinase, TR-FRET peptide phosphorylation | P53350;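 active = inhibition of 50% or more in the single-concentration screen; inactive = inhibition below 50%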
CYP2C19 act – cytochrome P450 2C19 (human) activation. P33261. recombinant CYP2C19, luciferin-H EGE luminescence; stronger effect = higher value; 0 = fully inhibited enzyme, 1 = untreated enzyme. activation factor at 5 µM. 96,000 tested, under 10 active. AID 1025;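 active = activation factor of at least 2 at 5 µM in the primary screen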
Hits are given with their value; . = inactive; / = not tested or not shown.

SMILES	CYP2C19 inh	CYP2C9 inh	CYP2C9 act	PLK1 PBD inh	PLK1 kinase inh	CYP2C19 act
CCCC(=O)Nc1nnc(Sc2ccc(N(C)C)cc2)s1	94	.	.	.	.	.
COc1ccc(-c2cc(C(=O)N(C)Cc3ccccc3)no2)cc1OC	.	50	.	.	.	.
Cc1ccccc1NC(=O)CN1C(=O)S/C(=C\c2cccn2-c2cccc(C(=O)O)c2)C1=O	.	75	.	.	.	.
CC(C(=O)NCc1ccco1)n1cc(C(=O)c2ccco2)c2ccccc21 (stereo not given)	.	.	.	.	.	.
CCCCC1CCC(C(=O)Nc2ccc(S(=O)(=O)Nc3nccs3)cc2)CC1 (stereo not given)	.	.	.	.	.	.
O=C(NC1(C(F)(F)F)NC(=O)N(Cc2ccccc2)C1=O)c1cccs1 (stereo not given)	/	/	/	.	.	/
CCn1c(C)c2c(C)nnc(C)c2c1C	.	.	.	.	.	.
NC(=O)c1cc2nc(-c3ccco3)cc(C(F)(F)F)n2n1	/	/	/	.	.	/
O=S(=O)(Nc1ccc2nc(-c3ccc(Br)o3)[nH]c2c1)c1ccccc1	91	94	.	.	.	.
Cc1occc1-c1nnc(SCC(=O)Nc2ccccc2)n1C(C)c1ccccc1 (stereo not given)	88.7	96.0	.	/	/	.
CCCCn1nnnc1SCC(=O)N1CCOCC1	.	.	.	.	.	.
c1ccc(CCn2nnnc2C(c2cccnc2)N2CCN(c3nc4ccccc4s3)CC2)cc1 (stereo not given)	59	.	.	.	.	.
Nn1c(COc2cccc(Br)c2)nnc1SCC(=O)N1CCc2ccccc2C1	52.1	.	.	.	.	.
COc1ccc(-c2noc(CSc3nc(N)c(-c4ccccc4)c(=O)[nH]3)n2)cc1	76	70	.	.	.	.
CCOc1ccc(C2N(c3ccc(F)cc3)C(=O)C3CCCN32)cc1OC (stereo not given)	66	.	.	.	.	.
COc1cc(NC(=O)CN2CCN(Cc3ccc4c(c3)OCO4)CC2)cc(OC)c1	.	.	.	.	.	.
O=C(NCC1CCCO1)c1cccc(N2C(=O)C3C4C=CC(C4)C3C2=O)c1 (stereo not given)	.	.	.	.	.	.
CC1=C(C#N)C(=O)OC(C)(C)C1	.	.	.	.	.	.
N#CC(c1nc2ccccc2nc1N1CCCC1)S(=O)(=O)c1ccccc1 (stereo not given)	.	.	.	.	.	.
COc1cc(Cl)c(S(=O)(=O)NCc2ccccn2)cc1Cl	81.2	.	.	.	.	.
Cc1ccc(-c2noc(CCC(=O)NCCN3CCN(Cc4ccccc4)CC3)n2)cc1	50.8	62.0	.	.	.	.
COc1cc(C(c2nnnn2C2CCCC2)N2CCc3ccccc3C2)ccc1O (stereo not given)	.	57	.	.	.	.
Cn1c2c(c(=O)n(C)c1=O)C(c1ccc(Br)cc1)Nc1ccccc1O2 (stereo not given)	56	65	.	.	.	.
Clc1ccccc1OCc1nn2c(-c3ccncc3)nnc2s1	99.6	79.7	.	.	.	.
CCC(=O)N1CCc2cc(Br)cc(S(=O)(=O)CCC(=O)NCc3ccco3)c21	/	/	/	.	.	/
SMILES	CYP2C19 inh	CYP2C9 inh	CYP2C9 act	PLK1 PBD inh	PLK1 kinase inh	CYP2C19 act
CSCCC(NS(=O)(=O)c1ccc(Cl)cc1)C(=O)OCC(=O)NC12CC3CC(CC(C3)C1)C2 (stereo not given)	.	61	.	.	.	.
CC(CCc1ccc(O)cc1)N(C)CCc1ccccc1 (stereo not given)	.	.	.	.	.	.
CC(=O)Nc1ccc(S(=O)(=O)N2CCC(c3nc4ccccc4[nH]3)CC2)cc1	.	68.3	.	.	.	.
COc1cc(CNc2ccccc2SC)cc(OC)c1OC	95	89	.	.	.	.
C=CCNC(=O)c1onc(CSc2cccc(OC)c2)c1C(=O)O	.	67	.	.	.	.
O=C(c1cc2c(s1)-c1ccccc1OC2)N1CCCC1	.	.	.	.	.	.
COc1ccc(CNC(=O)c2cc(C3CC3)on2)cc1	81	.	.	.	.	.
S=C(Nc1ccc(Cl)c(Cl)c1)NC1CCN(Cc2ccccc2)CC1	/	/	/	.	.	/
CCOC(=O)c1c(NC(C)=O)sc2c1CCC(C=NCCCN(CC)CC)=C2Sc1ccccc1	/	/	/	.	.	/
O=C(c1noc2c1CCCC2)N1CCN(c2ccc(F)cc2)CC1	.	.	.	.	.	.
CCN(CC)S(=O)(=O)c1ccc(NC(=O)CCC2CCCCC2)cc1	78	93	.	.	.	.
O=C(O)Cn1c2c(c3ccccc31)CCCC2	.	.	.	/	/	.
Cc1ccc(NC(=O)CN2C(=O)S/C(=C\c3cccn3-c3cccc(C(=O)O)c3)C2=O)c(C)c1	.	.	.	.	.	.
Cc1ccc2nc(CCc3nc4ccc(C)cc4o3)oc2c1	.	.	.	.	.	.
Cc1ccc2nc(SCC(=O)Nc3ccc4sc(C)nc4c3)c(C#N)cc2c1	.	.	.	.	.	.
COc1ccccc1NC(=O)C1=C(C)Nc2nc(-c3cccs3)nn2C1c1cccc(O)c1 (stereo not given)	.	69.5	.	.	.	.
Cc1cc(Oc2nnnn2-c2ccccc2)ccc1Cl	58.2	61.2	.	.	.	.
CCOC(=O)N/C(N)=N/c1nc2ccccc2s1	.	.	.	.	.	.
Cc1cccc(N(C)C(=O)c2cc3cc4ccc(C)cc4nc3o2)c1	70	.	.	.	.	.
Cc1ccc2oc(=O)c3cc(C(=O)NCc4ccco4)sc3c2c1	.	.	2.1	.	.	.
O=C(NCC1CCCO1)C1CC(c2ccc(Cl)c(Cl)c2)=NO1 (stereo not given)	.	.	2.5	.	.	.
CC(=O)NC1=NC(=O)/C(=C/N2CCOCC2)S1	.	.	.	.	.	.
CCOc1ccc(-n2c(Cc3cc(=O)[nH]c(=O)[nH]3)nnc2SC(C)C(=O)OC)cc1 (stereo not given)	.	.	.	.	.	.
CN(CCNC(=O)C1CC(=O)N(c2ccc(F)c(Cl)c2)C1)Cc1ccccc1 (stereo not given)	.	.	.	.	.	.
O=C(CN1CCOCC1)N/N=C/c1cc2ccccc2nc1Cl	.	.	.	.	.	.
Cc1nc2sc(C(c3ccc(F)cc3)N3CCOCC3)c(O)n2n1 (stereo not given)	.	.	.	.	.	.
COc1ccc(C2C(C#N)=C(N)Oc3cc4c(cc32)OCO4)cc1 (stereo not given)	87	87	.	.	.	.
